In all, about 75,000 compounds went through this assay and about 5,700 (7.6%) were called active. Where a call stands in place of a potency, no number is given. Not shown: some 7% with an inconclusive outcome. The call rests on the fitted dose curve; in most records, active means well fitted inhibition curve with a large enough effect; inconclusive means small, poorly fitted or top-dose-only effect; inactive means no such curve, though single readings can be large or run the other way. The sample as a whole holds a higher share of actives than the screen did.
Potency means the concentration at half of the fitted maximal effect.

The experiment concerns the target 3-hydroxyacyl-CoA dehydrogenase type-2 (Homo sapiens) (UniProt Q99714). Kind of experiment: qHTS Assay for Inhibitors of HSD17B4, hydroxysteroid (17-beta) dehydrogenase 4.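 Further: the protocol describes HADH2 (HSD17B10) and not the HSD17B4 of the title; nearly all actives have a fitted effect of over 70% in size.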 Particulars: recombinant HSD17B10, NADH fluorescence kinetic; series mostly up to 57.1 µM. In outline:
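His-tagged E. coli-expressed HADH2 at 20 nM in 100 mM Tris-HCl pH 9.0 with 0.01 % Tween-20, preincubated 15 min with compound at room temperature. Reaction with 1 mM NAD+ and 90 uM beta-hydroxybutyryl coenzyme A; NADH fluorescence (360/450 nm) read kinetically over 4 min, last minus first point.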
Turning to `CN1CCN(c2ncncc2-c2ccc(C(=O)N(C)C)cc2)CC1`, the Potency result is “inactive”.

Consider `CCOC(=O)c1cc2cc(C)ccc2[nH]1`, for which the Potency entry was “inactive”. In the case of `CN(c1nc2ccccc2n2c(-c3ccco3)nnc12)S(=O)(=O)c1ccccc1`, the Potency is 1 µM (active). Take `O=C(Cn1cc2c(n1)CCCCC2)NCCN1CCOCC1`: the Potency result is “inactive”. For `CCn1c2c(c3ccc(OC)cc31)CCCC2=O`, the Potency is 25.1 µM (active). Still for that read-out and setting: for `N#Cc1nc(Cc2ccccc2)oc1NCCc1ccccc1` the value was “inactive”; for `CC(=O)Oc1ccc2c(C)c(CC(C)O)c(=O)oc2c1` (stereo not given), 2 µM (active). The same measure, in the same setting: for `CCOC(=O)c1cc2occc2n1CC(=O)NC1CCC(C)CC1` (stereo not given) the value was “inactive”. In the case of `CCc1nc2ccccc2n(CCOCCOCCn2c(=O)c(CC)nc3ccccc32)c1=O`, the Potency result is “inactive”. For `CC(=O)Oc1ccccc1C(=O)Nc1ncc([N+](=O)[O-])s1`, the Potency result was “inactive”. Take `CCOC(=O)N1CCC(NC(=O)c2cnn3ccccc23)CC1`: the Potency was 31.6 µM (active). Still for that read-out and setting: for `CCCCn1c(CCCNC(=O)CC)nc2ccccc21` the value was “inactive”; for `CCCNC(=O)C1CC(=O)N(c2ccc(OCC(=O)Nc3cccc(C)c3C)cc2)C1` (stereo not given), “inactive”. The same measure, in the same setting: for `CCC1(C)Cc2c(sc3nc4n(c(=O)c23)CCCS4)CO1` (stereo not given) the value was 31.6 µM (active).

As to `COC(=O)CC1C(C)(C)C(OC(C)=O)C2CC3=C4CC(=O)OC(c5ccoc5)[C@]4(C)CCC3[C@@]1(C)C2=O` (stereo not given in full), the Potency result is “inactive”. For `COc1ccccc1CCn1c(=O)c(-c2cn(C)c3ccccc23)nc2cncnc21`, the Potency entry was “inactive”. On the same count and under the same terms, for `Cc1ccc(CCn2c3c(c4ccccc42)CN(C)CC3)cn1` the value was “inactive”. The same measure, in the same setting: with `O=C(O)CCC(=O)NCc1ccc2[nH]c3c(c2c1)CCCC3` the entry was “inactive”; with `CCOC(=O)N1CCC(NC(=O)c2ccc3nc(N4CCOCC4)sc3c2)CC1`, “inactive”; with `O=C(CCCOc1ccccc1)Nc1cccc(C(=O)O)c1`, “inactive”. With `COc1ccccc1OCCOc1ccc(/C=N/n2cnnc2)cc1`, the Potency result is “inactive”. For `C[N+](C)(CCCCCC[N+](C)(C)CCCN1C(=O)c2cccc3cccc(c23)C1=O)CCCN1C(=O)c2cccc3cccc(c23)C1=O`, the Potency is 25.1 µM (active).

As to `O=C(CSc1nc(-c2ccco2)cc(C(F)(F)F)n1)NCc1cccs1`, the Potency entry was “inactive”. Still for that read-out and setting: with `Cn1c(-c2ccc(C(=O)c3ccccc3)s2)nc2ccccc21` the figure was 25.1 µM (active); with `O=C(c1cccc(C(=O)N2CCN(c3ccc(F)cc3)CC2)c1)N1CCN(c2ccc(F)cc2)CC1`, “inactive”; with `Clc1ccc(C2[C@H]3CN(CC4CCCCC4)[C@H](c4ccccc4)C34CC2(c2cccnc2)C4)cn1` (stereo not given in full), “inactive”. Same read-out and setting: with `O=c1cnc2cnc(Nc3ccccc3)nc2n1Cc1ccc(F)cc1` the entry was “inactive”; with `Cc1cc(NC(=O)CN2CCC(O)(c3cccc(F)c3)CC2)no1`, “inactive”.

On to `O=C(O)Cc1ccc(NC(=O)c2cccs2)cc1`, for which the Potency result is “inactive”. The same measure, in the same setting: for `Cc1ccc(-n2nc(-c3ccco3)cc2C(=O)NCc2cccnc2)cc1` the value was “inactive”; for `COCCCNC(=O)COc1cc(C)c(Cl)c(C)c1`, “inactive”. Same read-out and setting: with `Oc1ccc(O)c2c(O)cccc12` the figure was 12.6 µM (active). On the same count and under the same terms, for `c1ccc(-n2nnnc2N2CCOCC2)cc1` the value was “inactive”. Take `COC(=O)[C@@]1(Cc2ccc(OC)cc2)[C@H]2c3cc(C(=O)N4CCCC4)n(Cc4ccc(OC(F)(F)F)cc4)c3C[C@H]2CN1C(=O)c1ccccc1`: the Potency result was “inactive”.

In the case of `CCOC(=O)N1CCC(NC(=O)COc2cc(=O)n(C)c3ccccc23)CC1`, the Potency result was “inactive”.

`COCCn1c(=O)c(-c2cccs2)nc2cncnc21`: the Potency is 25.1 µM (active). As for `CCn1nnc(NC(=O)c2c(OC)cccc2OC)n1`, the Potency entry was “inactive”. Still for that read-out and setting: for `Cc1cc(N(C)C)cc(C)[n+]1[O-]` the value was “inactive”; for `CCCOc1cccc(C(=O)Nc2nnn(CCC)n2)c1`, “inactive”. On the same count and under the same terms, for `O=C(CN1C(=O)CCS(=O)(=O)c2ccccc21)NCc1ccc(F)cc1` the value was “inactive”; for `CN1CCN(Cc2nc3c(c(=O)n(C)c(=O)n3C)n2Cc2cccc3ccccc23)CC1`, “inactive”; for `COc1cccc2cc(C(=O)N(C)C)c(=O)oc12`, “inactive”. As to `CCS(=O)(=O)N1CCCC(C(=O)NCc2ccc(C)cc2)C1` (stereo not given), the Potency result is “inactive”. Same read-out and setting: with `Fc1ccc2nc(Nc3nc4c(s3)CCCC4)sc2c1` the figure was 25.1 µM (active); with `CCOC(=O)N1CCN(C(=O)CSc2ccc(Cl)cc2)CC1`, “inactive”. The same measure, in the same setting: with `C=CCN1C(=O)C(O)(CC(=O)c2ccc(Cl)cc2)c2ccccc21` (stereo not given) the entry was “inactive”; with `COc1ccc(-n2c(=O)c(C)nc3cnc(N4CCOCC4)nc32)cc1`, “inactive”; with `COC1C[C@@H](O[C@@H]2C(C)C(=O)OC(C)C(C)C(O)C(C)C(=O)[C@@]3(CO3)CC(C)C(OC3OC(C)CC(N(C)C)C3O)C2C)OC(C)[C@@H]1O` (stereo not given in full), “inactive”. As for `Oc1c(CN2CCOCC2)ccc(CN2CCOCC2)c1O`, the activity change, negative = inhibition is -11.5% [at 11.4 µM] (inactive). For the compound `Cc1nnc(SCC(=O)NCc2ccccc2)s1`, the Potency result was “inactive”. As to `CCOC(=O)CNC(=O)CSc1nnc(-c2cccc(OC)c2)n1CC`, the Potency entry was “inactive”. Still for that read-out and setting: with `CCOC(=O)c1cc2n(c1N)-c1ccccc1C2=O` the entry was “inactive”. Same read-out and setting: for `COc1ccc(N2CCN(C(c3cc4ccc(C)cc4[nH]c3=O)c3nnnn3C3CCCC3)CC2)cc1` (stereo not given) the value was “inactive”; for `CCC(C)NC(=O)C1CCC(=O)N1Cc1ccc(C)cc1` (stereo not given), “inactive”. Same read-out and setting: for `CC(=O)Oc1c2c(c3c(c1CC=C(C)C)O[C@@]14C(=CC5CC1C(C)(C)OC4(C/C=C(\C)C(=O)O)C5=O)C3=O)OC(C)(CCC=C(C)C)C=C2` (stereo not given in full) the value was 20 µM (active).

As to `COc1ccccc1-n1c(CNC(=O)c2ccccc2)nnc1SCC(=O)Nc1nnc(C)s1`, the Potency result is “inactive”. Still for that read-out and setting: with `CCOC(=O)C1CCCN(C(=O)CN(c2ccc(OC)cc2)S(=O)(=O)c2c(C)noc2C)C1` (stereo not given) the entry was “inactive”. On the same count and under the same terms, for `CCNC(=O)N1CCNC(=O)C1CC(=O)Nc1ccc(C(=O)OCC)cc1` (stereo not given) the value was “inactive”; for `CC(N)=NCc1cccc(CN)c1`, “inactive”; for `COc1ccccc1CNc1ccnc(-c2c(C)noc2C)n1`, “inactive”. `C=CCOC(=O)C(C(C)=O)C(NC(=O)OC)c1ccccc1` (stereo not given): the activity change, negative = inhibition was 10.6% [at 11.4 µM] (inactive). The same measure, in the same setting: for `c1ccc(CCN2CCN=C2Cc2ccccc2)cc1` the value was 7.62% [at 11.4 µM] (inactive); for `C/C(CCN1CCc2nc(-c3ccccc3)c(-c3ccccc3)cc2C1)=N\O[C@@H](C)c1cn([C@@H]2COC[C@@H]2O)nn1`, 2.35% [at 11.4 µM] (inactive).

On to `Cc1ccc2cc3cc(C(=O)N4CCCCCC4)oc3nc2c1`, for which the Potency is 25.1 µM (active). On the same count and under the same terms, for `CN1C(C)(C)CC(NC(=O)CCC(=O)NC2CC(C)(C)N(C)C(C)(C)C2)CC1(C)C` the value was “inactive”; for `NC[C@@H]1O[C@H](O[C@@H]2[C@H](O[C@@H]3O[C@H](CO)[C@@H](COC[C@H]4O[C@@H](CN)[C@@H](O)[C@@H](O)[C@@H]4N)[C@@H]3O)[C@@H](O)[C@@H](N)C[C@H]2N)[C@@H](N)[C@H](O)[C@@H]1O`, “inactive”; for `CCS(=O)(=O)N(C)[C@@H]1c2cc(C#N)ccc2OC(C)(C)[C@H]1O`, “inactive”. The same measure, in the same setting: for `O=C1CC2(CCCCC2)Oc2ccc(OCC(=O)N3CCOCC3)cc21` the value was 31.6 µM (active); for `O=C(O)CN(Cc1ccco1)S(=O)(=O)c1ccc(F)cc1`, “inactive”.

Turning to `O=C(c1cccc(S(=O)(=O)N2CCOCC2)c1)N1CCOCC1`, the Potency result is “inactive”.

These data come from PubChem BioAssay AID893 (National Center for Advancing Translational Sciences (NCATS), 2007).
